SENP7 inh: SENP7 protease inhibitors, primary screen, biochemical, luminescence, uHTS; Sentrin-specific protease 7 (Homo sapiens), Q9BQF6; recombinant SENP7, Z-RLRGG-aminoluciferin luminescence, 40 min; inhibition, % at 5 µM; actives 1.5% (n = 330,000);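 active = inhibition above about 50% at the single test dose, limit read from the data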;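 also: plate controls were DMSO with enzyme for no effect and no enzyme buffer wells for full effect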
LGR2 antag: inhibitors of bursicon-induced LGR2 CRE-luciferase signal, primary screen, cell-based, HEK293, CRE-luciferase reporter, bursicon stimulation. inhibition, % at 9.99 µM. Drosophila bursicon receptor LGR2 (rickets). actives 0.35% (n = 380,000). bursicon-stimulated, 4 h;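 active = drop in luminescence signal, shown as inhibition above about 50% in the replicate tests, limit read from the data, passing the limit was not always enough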;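 also: agonist challenge used bursicon conditioned medium at about half maximal strength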
SENP6 inh: SENP6 protease inhibitors, primary screen, biochemical, luminescence, uHTS. Sentrin-specific protease 6 (Homo sapiens), Q9GZR1. Recombinant SENP6 catalytic domain, aminoluciferin luminescence. inhibition, % at 10 µM. actives 1.8% (n = 330,000). AID 2599, 2010;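 active = inhibition above about 50% at the single tested dose, limit read from the data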;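 also: plate controls were DMSO wells with enzyme for no effect and DMSO wells lacking enzyme for full effect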
Target sequence (Q9GZR1 628-1112 limits assumed): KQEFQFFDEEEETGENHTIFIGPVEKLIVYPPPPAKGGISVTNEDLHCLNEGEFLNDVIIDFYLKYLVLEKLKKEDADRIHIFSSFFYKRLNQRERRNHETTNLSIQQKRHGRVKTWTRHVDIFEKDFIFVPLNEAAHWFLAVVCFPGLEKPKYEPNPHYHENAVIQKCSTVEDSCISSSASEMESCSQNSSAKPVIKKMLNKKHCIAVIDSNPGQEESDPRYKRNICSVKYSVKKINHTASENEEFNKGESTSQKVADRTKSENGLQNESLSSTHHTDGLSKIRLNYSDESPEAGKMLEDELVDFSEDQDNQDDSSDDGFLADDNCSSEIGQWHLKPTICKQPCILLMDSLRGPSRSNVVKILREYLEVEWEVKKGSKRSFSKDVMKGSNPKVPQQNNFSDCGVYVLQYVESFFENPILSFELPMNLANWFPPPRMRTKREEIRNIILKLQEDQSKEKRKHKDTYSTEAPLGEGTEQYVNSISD
SENP8 block-1: human SENP8 protease inhibitors, primary screen, biochemical, fluorescence, Nedd8 protein substrate, uHTS. Sentrin-specific protease 8 (Homo sapiens), Q96LD8. recombinant SENP8. inhibition, % at 20 µM. actives 0.64% (n = 360,000). AID 602440, 2012; in the data active = inhibition mostly above about 40%, no sharp cut-off; inactive = mostly below about 27%
SENP8 block-2: SENP8 protease inhibitors, primary screen, biochemical, luminescence | Sentrin-specific protease 8 (Homo sapiens), Q96LD8 | purified SENP8, Z-RLRGG-aminoluciferin cleavage | inhibition, % at 10 µM | actives 1.2% (n = 330,000) | AID 2540, 2010; in the data active = inhibition above about 50%
HSP90 inh: HSP90 inhibitors, primary screen, cell lysate, luminescence; Rabbit reticulocyte lysate, luciferase refolding luminescence, 3 h; inhibition, % at 5.6 µM; actives 0.91% (n = 290,000);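 active = inhibition above the screen-wide mean plus 3 SD, computed separately per campaign, cut at about 16% in these data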;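 also: 0% = DMSO wells and 100% = 60 µM geldanamycin wells; inhibitors lower the luminescence because luciferase stays unfolded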
* = called active by the depositor; ? = inconclusive; · = not tested or not shown. Only some compounds are listed: those with a hit (about 2.3% of all), similar ones and a draw of the others.

SMILES	SENP7 inh	LGR2 antag	SENP6 inh	SENP8 block-1	SENP8 block-2	HSP90 inh
O=C1NC2C(O)C(O)C(O)C(O)C2c2cc3c(c(O)c21)OCO3 (stereo not drawn)	·	102.8*	·	4.7	·	·
CCCNC(=O)N1[C@@H]2Cn3c(ccc(-c4ccccc4OC)c3=O)[C@H]1[C@@H](C(=O)O)[C@@H]2CO	·	9.6	·	·	·	·
O=C(O)c1ccc2c(c1)C1C(Cl)C(Sc3ccccc3[N+](=O)[O-])CC1C(c1cccc([N+](=O)[O-])c1)N2 (stereo not drawn)	·	·	·	49.3*	·	4.7
CCOC(=O)[C@]12Cc3cc(Cl)ccc3[C@H]1N(Cc1ccccc1)C(=O)c1cc(OC)ccc12	·	?	·	-3.2	·	·
COC(=O)[C@@H]1[C@@H](CO)[C@@H]2Cn3c(ccc(/C=C/c4ccccc4)c3=O)[C@H]1N2C(=O)C1CCC1	·	-12.1	·	·	·	·
O=C(COc1ccccc1)N1CCN(C/C=C/c2ccccc2)CC1	-1.7	·	11.4	-2.4	-0.4	2.8
COC(=O)[C@H]1[C@H](CO)[C@H]2Cn3c(ccc(-c4ccccc4F)c3=O)[C@@H]1N2Cc1cccnc1	·	2.5	·	·	·	·
CC12CCC3C(CCC4(O)CC(O)CCC34C=NO)C1(O)CCC2C1=COC(=O)C1 (stereo not drawn)	·	·	·	11.4	·	·
COc1ccc(OC(=O)N(C)C[C@@H]2OCc3ccccc3-c3c(n(C)c4ccccc34)C(=O)N([C@@H](C)CO)C[C@@H]2C)cc1	·	-8.3	·	·	·	·
CCOC(=O)[C@]12Cc3cc(Cl)ccc3[C@H]1N(C(C)C)C(=O)c1ccccc12	·	73.0*	·	2.9	·	·
CCCC#Cc1ccc([C@@H]2[C@@H](CO)N3CCCCN(C(=O)Cc4ccccn4)C[C@@H]23)cc1	·	3.9	·	·	·	·
COC(=O)[C@@H]1[C@@H](CO)[C@@H]2Cn3c(ccc(-c4cccnc4)c3=O)[C@H]1N2CCc1ccccc1	·	-2.9	·	·	·	·
CCN(CC)C(=O)c1ccc2c(c1)C1C(Cl)C(Sc3ccccc3[N+](=O)[O-])CC1C(C(=O)O)N2 (stereo not drawn)	5.8	·	12.4	44.0*	14.0	1.6
COC(=O)[C@H]1[C@H](CO)[C@H]2Cn3c(ccc(-c4cccc(F)c4)c3=O)[C@@H]1N2C(=O)CC1CC1	·	-6.2	·	·	·	·
O=C(CF)N(O)c1ccc(C=Cc2ccccc2)cc1	·	58.3*	·	-108.4	·	·
NCCc1ccc(OCc2ccccc2)c(OCc2ccccc2)c1	-9.2	87.7*	-14.8	18.3	-19.5	·
C[C@H]1C[C@@H](C)C(=O)[C@@H]([C@H](O)CC2CC(=O)NC(=O)C2)C1	1.9	94.8*	8.1	3.0	-2.0	3.1
CC(=O)OC1CC(OC2C(O)CC(OC3C(O)CC(OC4CCC5(C)C(CCC6C5CCC5(C)C(C7=CC(=O)OC7)C(O)CC65O)C4)OC3C)OC2C)OC(C)C1OC1OC(CO)C(O)C(O)C1O (stereo not drawn)	·	87.0*	·	2.0	·	·
C[C@]12CC[C@H]3[C@@H](CC[C@]4(O)C[C@@H](O)CC[C@]34C=O)[C@@]1(O)CC[C@@H]2C1=CC(=O)OC1	0.9	84.4*	-14.0	8.9	-2.6	·
C=C1C(=O)OC2CC3(C)OC3CCC(C)=CC(OC(C)=O)C12 (stereo not drawn)	·	40.0*	·	14.8	·	·
O=C(Cc1ccncc1)N1CCCCN2[C@H](CO)[C@@H](c3ccc(C#Cc4ccccc4F)cc3)[C@@H]2C1	·	11.4	·	·	·	·
COC(=O)C[C@H]1CC[C@@H]2NC[C@H](O)COC[C@H]2O1	·	-12.7	·	·	·	·
CCCC#Cc1ccc([C@H]2[C@H]3CN(C(=O)Cc4ccccn4)CCCCN3[C@H]2CO)cc1	·	10.2	·	·	·	·
CC(C)(C)c1cc(C=C(C#N)C#N)cc(C(C)(C)C)c1O	4.6	44.7	1.2	39.9*	10.9	·
COc1ccc(CN2Cc3cnnn3-c3ccccc3C2C#N)cc1 (stereo not drawn)	·	96.5*	·	-3.0	·	·
SMILES	SENP7 inh	LGR2 antag	SENP6 inh	SENP8 block-1	SENP8 block-2	HSP90 inh
CC1OC(OC2C(O)CC(OC3C(O)CC(OC4CCC5(C)C(CCC6C5CCC5(C)C(C7=CC(=O)OC7)C(O)CC65O)C4)OC3C)OC2C)CC(O)C1O (stereo not drawn)	·	86.5*	·	-0.4	·	·
N#CC1c2ccccc2-n2nncc2CN1Cc1cc(Cl)cc(Cl)c1 (stereo not drawn)	·	102.0*	·	3.3	·	·
COCCNC(=O)c1c(N)n(Cc2ccco2)c2nc3ccccc3nc12	4.6	0.4	-7.0	-274.2	-0.1	2.3
O=C1Nc2ccccc2/C1=C/c1cnc[nH]1	-3.0	5.5	-11.6	20.9	0.2	2.9
Cc1cccc(S(=O)(=O)N2[C@@H]3c4ccc(-c5cccc(F)c5)c(=O)n4C[C@H]2[C@H](CO)[C@H]3C(=O)O)c1	·	7.5	·	·	·	·
Cc1[nH]n(-c2ccccc2)c(=O)c1C(c1ccc([N+](=O)[O-])cc1)c1c(C)[nH]n(-c2ccccc2)c1=O	19.8	·	12.1	90.1*	2.7	10.1
CC12CCC3C(CCC4(O)CC(O)CCC34C=O)C1(O)CCC2C1=CC(=O)OC1 (stereo not drawn)	·	84.2*	·	4.7	·	·
COc1cc(C2c3cc4c(cc3CC3COC(=O)C32)OCO4)cc(OC)c1O (stereo not drawn)	·	-2.7	·	6.6	·	·
O=C(O)[C@H]1[C@H](CO)[C@H]2Cn3c(ccc(-c4ccncc4)c3=O)[C@@H]1N2C(=O)C1CC1	·	9.9	·	·	·	·
COCC#Cc1ccc([C@H]2[C@H](CO)N3CCCCN(C(=O)Cc4ccccn4)C[C@@H]23)cc1	·	-14.8	·	·	·	·
CN(C)C(=O)[C@@H]1[C@@H](CO)[C@@H]2Cn3c(cccc3=O)[C@H]1N2CC1CC1	·	-17.0	·	·	·	·
CCCCCN1C(=O)c2cc(OC)ccc2[C@@]2(C(=O)OCC)Cc3cc(Cl)ccc3[C@@H]12	·	66.6*	·	-11.0	·	·
